# Inconclusive results are not listed. Activity calls are given as the source filed them. Calls come from the whole dose curve; as a rule, active = well fitted inhibition curve with a large enough effect; inconclusive = small, poorly fitted or top-dose-only effect; inactive = flat fitted curve, though single readings scatter.
# Experiment: Confirmatory Assay for General miRNAs Modulators and/or Inhibitors/Activators of miR-21: second round cherrypicks
# Conditions: HeLa miR-21 FLuc reporter, luciferase luminescence, 48 h
# From the text: MLPCN Grant: 1 R21 NS059478-01 Assay Provider: Qihong Huang, The Wistar Institute NCGC Assay Overview: MicroRNAs (miRNAs) are endogenously encoded small (~20-25 nucleotides), nonprotein-coding RNAs that are involved in post-transcriptional repression of target messenger RNAs (mRNAs) (Le and Hannon, 2004). Estimated to be involved in the regulation of 30% of all protein-coding mRNAs (Filipowicz et al., 2008), miRNAs play a significant role in many biological processes including cellular differentiation and tissue development (Ghildiyal and Zamore, 2009).
# NCGC Assay Protocol Summary: Reagents: HeLa cells stably expressing firefly luciferase (FLuc) under the control of a CMV promoter (upstream) and a miR-21 binding sequence directly downstream of the gene. These cells endogenously express miR-21. Control compounds used were compound C3 (provided by collaborator), N6-phenyladenosine (MP Biomedicals, 0215379625), and DMSO. Assay Summary: 6uL of HeLa miR-21-FLuc cells in assay buffer (DMEM, Invitrogen #21063-029; 10% FBS, HyClone #SH30071.03) were dispensed at 2000cells/well (3.3 x 10^5 cells/mL) into Greiner solid-white TC-treated 1536-well plates using a Multidrop Combi (Thermo Fisher Scientific). […] After a 15 minute incubation to allow for cell lysis, luciferase activity was measured using a ViewLux CCD imager (PerkinElmer), with an average exposure time of 2-12 seconds. […]
structure (smiles),measurement,value
O=c1c2ccccc2nc(Cc2ccccc2)n1-c1ccccc1,Potency,14.2 µM (active)

# From PubChem BioAssay AID493174 (National Center for Advancing Translational Sciences (NCATS), 2011)
